Compounds with a hit are over-represented: about 3.3% of the library has one in this group of screens.
GRIN3A LBD mod: NR3A (human) ligand-binding domain modulation. 340,000 tested, 2.5% active. AID 1259313. NR3A LBD differential scanning fluorimetry, Tm shift; 0% = protein alone, 100% = glycine-bound protein. Tm shift relative to glycine control, % at 25 µM;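 active = melting temperature shift of at least 10% of the positive control shift, at one fixed dose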
UBC9 SUMO inh: SUMOylation inhibition; 290,000 tested, 0.36% active; HTRF SUMOylation assay, SAE1/SAE2 + UBC9, in vitro; inhibition, % at 35 µM; in the data active = inhibition above about 50%, passing the limit was not always enough
Target sequence (P63279 whole entry, looked up): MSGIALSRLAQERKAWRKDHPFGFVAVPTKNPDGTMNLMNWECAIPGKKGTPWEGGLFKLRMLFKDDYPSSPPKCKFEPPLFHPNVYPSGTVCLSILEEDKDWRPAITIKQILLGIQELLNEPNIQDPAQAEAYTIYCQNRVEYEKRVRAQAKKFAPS
UBC13 inh: inhibitors of human UBC13 polyubiquitin chain formation; P61088; TR-FRET; inhibition, % at 20 µM; 330,000 tested, 0.47% active; in the data active = inhibition above about 45%, passing the limit was not always enough
Target sequence (P61088 whole entry, looked up): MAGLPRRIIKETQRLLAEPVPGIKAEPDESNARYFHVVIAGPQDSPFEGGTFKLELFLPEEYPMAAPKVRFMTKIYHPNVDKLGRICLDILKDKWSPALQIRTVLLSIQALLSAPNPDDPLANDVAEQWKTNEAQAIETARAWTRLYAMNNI
HGIII-sPLA2 inh: Inhibits HGIII-sPLA2 liposome hydrolysis, primary screen | Q9NZ20 | QFRET BODIPY PC-A2 liposome hydrolysis, fluorescence | inhibition, % at 12.2 µM | 370,000 tested, 0.56% active;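 active = inhibition above mean plus 3 SD of compounds lying within the high and low control bounds, cut at about 19% in these data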;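 also: 0% = median of test compound wells and 100% = no enzyme DMSO wells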
Starred values were filed as active, the others as inactive; . = no result given.

SMILES	GRIN3A LBD mod	UBC9 SUMO inh	UBC13 inh	HGIII-sPLA2 inh
CCCCc1ccc2nc(NC(=O)c3ccc(Br)o3)sc2c1	.	.	.	-20.8
CCN(C(=O)COC(=O)COc1ccc2c(c1)CCC2)c1c(N)n(Cc2ccccc2)c(=O)[nH]c1=O	-0.1	.	4.0	-3.9
COc1ccc(Cn2ccc3ccc(-c4ccc5ccn(C(=O)c6ccc(C)cc6)c5c4)cc32)cc1	.	.	.	0.2
C/C(=N\NC(=O)c1cccc(N/N=C(\C)c2cc(O)ccc2O)c1)c1cc(O)ccc1O	14.0*	-8.7	-15.5	14.8
COc1ccc(-c2sc3ccccc3c2C#CCO)cc1	-16.8	0.7	17.2	-15.2
COc1ccc(Cn2c(O)c(C=Nc3ccc(O)cc3)c3ccccc3c2=O)cc1	23.3*	2.0	0.5	0.4
Cc1ccc(NS(=O)(=O)c2cc(NC(=O)c3ccc4c(c3)NC(=O)CS4)ccc2Cl)c(C)c1	15.7*	-3.3	-1.0	-38.9
C[C@H](O)[C@@H]1CN2CCc3c([nH]c4c(-c5ccc6c(c5)OCO6)cccc34)[C@@H]2C[C@@H]1N(C)C(=O)NC1CCCCC1	.	.	.	-9.0
Cc1ccc(/C=N/c2sc3c(c2C(N)=O)CCCC3)o1	-1.7	11.8	-6.6	-2.2
Cc1ccc(C2CC(=O)Oc3cc(C)c(Br)c(C)c32)cc1 (configuration not stated)	18.1*	.	.	-15.9
C=CCN1CCOc2ccc(C)cc2S1(=O)=O	10.1*	.	.	3.1
O=C(Nc1nnc(-c2ccccc2SCc2ccccc2F)s1)Nc1ccccc1F	2.0	52.4*	-12.0	1.3
COc1cccc(-c2cc(=O)c3cc(NC(=O)c4ccc(Cl)cc4)ccc3[nH]2)c1	-0.1	1.9	-15.9	4.9
O=C(COc1ccc(/C=N/NC(=O)c2ccncc2)cc1)Nc1ccccc1	10.9*	9.7	2.7	1.5
COc1ccc(C(=O)Nc2ccc3ccccc3c2)cc1	21.1*	16.9	-2.5	0.6
COc1cc(NS(=O)(=O)c2ccc(NC(=S)NC(=O)c3sc4ccccc4c3Cl)cc2)nc(OC)n1	-1.8	1.0	.	2.7
Cc1[nH][nH]c(=O)c1C(c1c(C)[nH][nH]c1=O)c1cn(Cc2ccccc2Cl)c2ccccc12	-14.4	70.0*	.	-12.0
O=C(Nc1cccc(C(F)(F)F)c1)Nc1ccc(N2CCCC2)c(S(=O)(=O)Nc2ccccc2Cl)c1	30.1*	5.9	-19.9	-18.6
COc1c(F)c(F)c(C(=O)Nc2ccc(-c3nc4ccccc4[nH]3)cc2)c(F)c1F	13.4*	29.7	17.2	-2.7
CCOC(=O)Nc1ccc2c(c1)Nc1ccccc1S2	12.3*	26.8	-18.8	0.1
CC1=C(C(=O)Nc2ccccc2)C(c2ccc(O)cc2)N2C(=O)CSC2=N1 (configuration not stated)	11.8*	10.7	-3.2	-43.1
CC(C)(C)NC(=S)NNC(=O)c1ccc2ncccc2c1	0.1	3.7	-6.7	13.5
Oc1ccccc1C1CC(c2cccs2)=NC(c2ccc(Cl)cc2)N1 (configuration not stated)	10.1*	-1.3	-4.3	-12.5
O=C(Nc1ccccc1)Nc1ccccc1NS(=O)(=O)c1cccs1	22.2*	17.2	0.7	-7.8
CC(C)c1ccc(NC(=O)c2ccc(NS(C)(=O)=O)cc2)cc1	19.8*	-2.7	-0.8	-5.8
SMILES	GRIN3A LBD mod	UBC9 SUMO inh	UBC13 inh	HGIII-sPLA2 inh
COc1ccc(S[C@]2(C(=O)N3CCN(c4ncccn4)CC3)CC(=O)N(C(=O)/C=C/c3ccccc3)[C@@H]2c2ccc(OC)cc2)cc1	.	.	.	9.6
Cc1oc(-c2ccccc2)cc1C(=O)Nc1ccccc1	4.1	-13.7	5.8	-17.4
CN1CCc2c(n(CC(O)CNCc3ccccc3)c3ccccc23)C1=O (configuration not stated)	-1.0	-7.4	-3.1	-1.6
Oc1c(C=C2N=c3ccccc3=N2)sc(=S)n1-c1ccc2ccccc2c1	17.4*	36.3	-26.3	-2.0
CCN(CC(=O)Nc1c(F)cccc1F)C(=O)c1ccc2ccccc2n1	15.5*	.	-1.9	6.2
CN[C@H]1C[C@H]2c3cc(-c4ccccc4C)ccc3CCN2C[C@H]1[C@H](C)O	.	.	.	3.2
CC(C)C[C@H]1COc2cccc(F)c2S(=O)(=O)N1Cc1cn(Cc2ccco2)nn1	.	.	.	-0.5
Cc1ccc(OC(=O)NC2CCS(=O)(=O)C2)cc1C (configuration not stated)	11.0*	16.1	18.2	-0.5
C#CCOCCOCCOCCNc1nc(N2CCN(C(=O)C([C@@H](C)CC)n3cc(C(N)CC(C)C)nn3)CC2)nc(N2CCN(C(=O)[C@H](CCC(=O)O)n3cc(C(N)Cc4ccc(O)cc4)nn3)CC2)n1 (some centres not stated)	0.2	4.0	13.9	.
Cc1cccc(NC(=S)NCCc2c[nH]c3ccccc23)c1	28.4*	-26.1	-9.5	3.6
O=C(c1ccc(F)cc1)C1CCN(c2ncnc3sccc23)CC1	.	.	.	-11.6
COc1ccc(/C=C/C(=O)Nc2cccc(F)c2)cc1S(=O)(=O)N1CCOCC1	10.1*	17.9	1.5	-11.0
Cc1cc(C(C#N)c2ccccc2)n2ncnc2n1 (configuration not stated)	3.1	11.6	2.9	-3.0
COc1ccc(C(CCOC(=O)Oc2ccccc2)c2cc(OC)c(OC)c(OC)c2)cc1 (configuration not stated)	.	.	.	-15.8
Oc1ccc(/C=N/Nc2cc(N3CCCC3)nc(N3CCCC3)n2)cc1	3.8	94.0	-10.8	1.5
CCCC1CCC2(CC1)CCC2OC(=S)NCc1cccc(OC)c1 (configuration not stated)	.	.	.	-12.6
Cc1cc(-n2c(SCC(=O)Nc3ccc(F)c(F)c3)nc3n[nH]c(C)c3c2=N)ccc1Cl	25.5*	3.0	5.7	0.4
Cc1cccc(N=C2NN=C(c3c(C)[nH]c4ccccc34)CS2)c1	19.5*	17.3	-16.5	-2.4
O=C(Cc1nnc(NC(=O)Nc2ccccc2)s1)NCc1ccccc1	-2.3	4.0	-0.4	-1.6
N#Cc1ccccc1N1CCN(C(=O)C2CCN(c3ncnc4c3sc3cccc(F)c34)CC2)CC1	.	.	.	-4.7
CCOC(=O)[C@@H]1[C@H]2COc3ccccc3[C@H]2N2C(=O)N(c3cccc(Cl)c3)C(=O)[C@]12C	16.8*	.	3.1	-6.3
Cc1cccn2c(=O)c3cc(C(=O)NC4CCCCCC4)sc3nc12	-1.8	55.3*	11.8	0.5
CCC[C@H]1[C@@H](NC(=O)C(c2ccccc2)c2ccccc2)CC[C@@]23CCCN2C(=O)CCC[C@@H]13	.	.	.	-22.2
C[C@@H]1O[C@@H](Oc2c(-c3ccc(O)c(O)c3)oc3cc(O)cc(O)c3c2=O)[C@H](O)[C@H](O)[C@H]1O	-2.4	.	20.5	12.9
CCC(=O)Nc1ccc(OC)cc1OC	0.9	-4.7	2.5	7.1
SMILES	GRIN3A LBD mod	UBC9 SUMO inh	UBC13 inh	HGIII-sPLA2 inh
C=CCN1C[C@@H](COCc2ccccc2)Oc2cccc(F)c2S1(=O)=O	.	.	.	1.6
CC(C)CN1C[C@@H]2CSCCS(=O)(=O)N2C1=O	.	.	.	5.2
Cc1ccc2cc(/C=N/Nc3nc4ccccc4[nH]3)c(Cl)nc2c1	11.7*	-87.3	.	-5.8
CCOC(=O)c1sc(NC(=O)c2ccc(S(=O)(=O)N3CCCCC3)cc2)nc1-c1ccccc1	12.6*	12.1	17.7	1.7
Clc1cccc(N/N=C/c2ccncc2)c1	19.6*	-10.8	4.9	-5.9
O=C(Nc1nc(-c2cccs2)cs1)c1ccc(Cl)s1	28.3*	-19.1	-0.2	2.4
O=C(N/N=C/c1cccc(F)c1)c1cc(-c2ccco2)nc2ccccc12	-2.1	79.2*	34.7	7.1
CCOc1ccc(CCNC(=O)Cc2ccccc2)cc1OCC	.	.	.	-6.3
CN1CCN(C(c2ccc(Cl)cc2)c2cc(Cl)c3cccnc3c2O)CC1 (configuration not stated)	33.8*	-5.9	9.0	15.3
COc1cc(O)c(CC=C(C)C)c(O)c1C(=O)CCc1ccc(O)cc1	18.6*	-4.9	17.2	-28.8

Screening results as filed in PubChem BioAssay.
